According to PubChem BioAssay AID1053173 (Broad Institute, 2014):
Out of some 1,500 compounds screened, about 390 (26%) were called active. The rule behind the calls is not given here. The list is a sample of the results. Entries with a potency or affinity are not part of this list.

These molecules were tested against Histone-lysine N-methyltransferase NSD2 (Homo sapiens) (UniProt O96028) (assay: NSD2 methyltransferase inhibitors, dose response, biochemical, AlphaScreen, cherry-picked samples (AID 1053173;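 note: 0% = neutral control wells and -100% = positive control wells on each plate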)). Conditions: NSD2 H4 peptide methylation, 120 min; series mostly up to 10 µM; activity change, negative = inhibition: at the top concentration.
Histone-lysine N-methyltransferase NSD2 (Homo sapiens), sequence (O96028 whole entry, looked up): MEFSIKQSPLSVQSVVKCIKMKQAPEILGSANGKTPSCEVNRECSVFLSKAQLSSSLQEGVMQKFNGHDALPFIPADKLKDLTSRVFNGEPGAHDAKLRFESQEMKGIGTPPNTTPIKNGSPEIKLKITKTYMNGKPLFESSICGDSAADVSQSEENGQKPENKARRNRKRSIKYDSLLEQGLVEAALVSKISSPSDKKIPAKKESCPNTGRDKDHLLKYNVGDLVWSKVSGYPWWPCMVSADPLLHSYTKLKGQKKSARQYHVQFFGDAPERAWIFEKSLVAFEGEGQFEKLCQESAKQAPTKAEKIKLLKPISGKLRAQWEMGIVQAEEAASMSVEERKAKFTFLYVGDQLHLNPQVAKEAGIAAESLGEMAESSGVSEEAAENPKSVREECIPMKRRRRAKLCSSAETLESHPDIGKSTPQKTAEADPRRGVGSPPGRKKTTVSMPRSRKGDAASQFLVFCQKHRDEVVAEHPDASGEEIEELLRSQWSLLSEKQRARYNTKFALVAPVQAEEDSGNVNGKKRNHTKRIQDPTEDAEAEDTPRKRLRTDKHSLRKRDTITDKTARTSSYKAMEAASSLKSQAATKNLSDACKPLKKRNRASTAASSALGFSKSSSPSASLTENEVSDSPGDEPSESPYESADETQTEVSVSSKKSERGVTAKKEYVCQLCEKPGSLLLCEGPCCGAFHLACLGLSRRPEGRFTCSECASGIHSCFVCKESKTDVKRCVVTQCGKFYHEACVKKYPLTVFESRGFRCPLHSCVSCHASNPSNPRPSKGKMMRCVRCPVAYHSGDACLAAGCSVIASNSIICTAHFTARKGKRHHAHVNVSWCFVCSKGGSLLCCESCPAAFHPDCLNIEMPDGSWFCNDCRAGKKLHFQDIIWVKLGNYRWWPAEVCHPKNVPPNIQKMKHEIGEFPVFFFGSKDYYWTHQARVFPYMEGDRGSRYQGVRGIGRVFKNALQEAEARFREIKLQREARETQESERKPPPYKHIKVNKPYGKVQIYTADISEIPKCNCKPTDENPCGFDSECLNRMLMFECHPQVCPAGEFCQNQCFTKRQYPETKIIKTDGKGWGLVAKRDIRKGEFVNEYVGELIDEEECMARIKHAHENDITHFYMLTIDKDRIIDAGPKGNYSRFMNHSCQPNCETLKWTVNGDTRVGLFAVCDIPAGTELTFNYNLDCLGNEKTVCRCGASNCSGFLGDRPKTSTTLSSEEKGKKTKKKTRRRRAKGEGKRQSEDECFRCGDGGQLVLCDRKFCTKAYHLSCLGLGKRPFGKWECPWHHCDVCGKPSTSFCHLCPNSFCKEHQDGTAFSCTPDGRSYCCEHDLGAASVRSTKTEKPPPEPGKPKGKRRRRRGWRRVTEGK

Activity change, negative = inhibition, inactive:
Nc1nonc1C(=O)NCCNC(=O)c1ccccc1F 4.89%
O=C(Nc1cccnc1)c1ccc(COc2ccccc2Cl)o1 -3.23%
CNc1ccc(Br)cc(C(=O)/C=C/c2ccc(OC)cc2)c1=O -11.9%
O=C(CCc1nnc(CCCCc2ccccc2)o1)NC1CCCC1 0.963%
Cc1ccc(-n2nc(C(=O)NCc3ccc(C)o3)c3c4ccccc4n(C)c3c2=O)cc1 -0.692%
CC(C)(C#N)NC(=O)C1CCCN1S(=O)(=O)c1ccc2ccccc2c1 (configuration not stated) -3.31%
Cc1ccc2cccc(NC3OC(=O)c4ccccc43)c2n1 (configuration not stated) -5.91%
COc1cc(C(=O)Nn2c(O)c(C3=c4ccccc4=NC3=O)sc2=S)ccc1O 1.57%
CN1CCN(c2ccc(NC(=O)COc3ccc4ccccc4c3)cc2)CC1 6.91%
CC(=O)N1CCN(c2ccccc2NC(=O)c2ccc3ccccc3c2)CC1 4.94%
COc1c(F)c(F)c(C(=O)Nc2cccc(Cl)c2N2CCOCC2)c(F)c1F -1.41%
Nc1c2c(=O)oc(-c3ccccc3)cc2nn1-c1ccccc1 0.608%
Cc1ccccc1-c1ocnc1C(=O)Nc1ccccc1NC(=O)c1ccccn1 -3.59%
O=C(N/N=C/c1cc2c(cc1[N+](=O)[O-])OCO2)c1ccccn1 1.47%
O=C(Nc1cccc(C(F)(F)F)c1)c1cc(-c2ccco2)on1 -0.125%
Cc1cccc(N2CCN(S(=O)(=O)c3c(C)nc4scc(C)n4c3=O)CC2C)c1 (configuration not stated) 4.46%
O=C(Nc1cc(S(=O)(=O)Nc2ccccc2F)ccc1Cl)c1ccc(F)cc1F -4.71%
CC1CC(C)CN(C(=O)C2CCN(S(=O)(=O)c3cccs3)CC2)C1 (configuration not stated) -1.91%
Cn1c(=O)c2c(nc(CN3CCc4ccccc4C3)n2CCc2ccccc2)n(C)c1=O -0.06%
Cc1ccccc1-n1nc(C)c2c1N=C1C(Cl)=CC(Cl)=CN1C2c1ccc(C(=O)O)cc1 (configuration not stated) -5.97%
CC(C)N(Cc1ccccc1)C(=O)C1CCCN(c2ncnc3c2nc2n3CCCCC2)C1 (configuration not stated) -1.45%
COc1ccc(NC(=O)c2ccc(F)c(F)c2)c2ccccc12 2.95%
c1ccc(-c2cc(-c3ccccc3)n3ncnc3n2)cc1 -0.881%
COCCNC(=O)Cc1c(C)c2c(cc(C)c3c(C)coc32)oc1=O -2.39%
CC1CCN(C(=O)CN(Cc2ccc(Cl)cc2)S(C)(=O)=O)CC1 -3.55%
CCc1ccccc1NC(=O)CSc1nc2n[nH]c(C)c2c(=N)n1-c1cccc(OC)c1 0.33%
CC(NC(=O)COC(=O)c1ccc([N+](=O)[O-])s1)c1ccccc1 (configuration not stated) -0.22%
CSc1ccccc1NC(=O)CN(C)C(=O)COc1ncnc2ccccc12 4.86%
COCCOC(=O)C1=C(C)NC(C)=C(C(=O)OC(C)C)C1c1cccc([N+](=O)[O-])c1 (configuration not stated) -0.917%
Cc1nnc(N/N=C/c2ccc(-c3ccccc3F)o2)n1N -3.53%
Nn1cnnc1N/N=C\c1ccc(-c2ccccc2[N+](=O)[O-])o1 -6.2%
CC(C)c1ccc(NC(=S)N2CCCC(c3ccc(F)cc3)=N2)cc1 6.21%
Cc1ccc(NC(=S)N2CCC(NC(=O)c3cccc(F)c3)CC2)cc1 4.83%
COc1ccc(S(=O)(=O)N2CCCC(C(=O)NCCCn3ccnc3)C2)cc1OC (configuration not stated) -0.379%
CC1CN(c2nc3c(c(=O)n(Cc4ccc(Cl)cc4)c(=O)n3C)n2C)CC(C)O1 (configuration not stated) 0.136%
O=c1c2c(n3cnnc3n1-c1ccccc1)-c1ccccc1CC21CCCC1 0.452%
N#Cc1cc(-c2ccccc2)nnc1Oc1ccccc1Cl -2.46%
CCN(CC)S(=O)(=O)c1ccc(-c2cn3cc(Cl)ccc3n2)cc1 4.2%
COc1ccc(C(=O)N(Cc2cccs2)C2CCS(=O)(=O)C2)cc1 (configuration not stated) -0.94%
CCOC(=O)Nc1cc(C(=O)OC)ccc1C -1.18%
Cc1cc(C(=O)COc2cccc(-n3cnnn3)c2)c(C)n1-c1ccccc1 -0.173%
O=C(Nc1ccc(Br)cc1)c1ccc(-n2cnnn2)cc1 -2.68%
O=C(C1CC1)N1CCc2[nH]c3ccccc3c2C1 -2.06%
C=CCn1c(N)c(C(=O)NCC2CCCO2)c2nc3ccccc3nc21 (configuration not stated) 2.42%
COc1ccccc1NC1C=CS(=O)(=O)C1 (configuration not stated) -0.449%
CC1CCCC(C)N1C(=O)COC(=O)c1ccc([N+](=O)[O-])o1 (configuration not stated) -9.53%
COc1ccccc1NC(=O)c1ccccc1NS(=O)(=O)N1CCCC1 -2%
O=C1ON=C(c2ccccc2)/C1=C/c1ccc(O)cc1 -0.931%
CCN1CCc2nc3ccccc3c(C(=O)Nc3ccc(NC(C)=O)cc3)c2C1 -11.6%
Nc1nc(Nc2ccccc2F)nc(NCCO)c1[N+](=O)[O-] 2.06%
CCCCn1c(=O)[nH]c2nc3cc(N)ccc3nc2c1=O 0.883%
COc1ccc(C(=O)NCc2nnc(SCC(=O)Nc3cc(C)cc(C)c3)o2)cc1OC -0.567%
Cc1nnc(N/N=C/c2ccccc2O)n1N 0.875%
COc1ccc(/C=N/Nc2nnc(C)n2N)cc1OC -5.85%
CN(C)S(=O)(=O)c1ccc(NC(=O)CCNC(=O)c2ccco2)cc1 3.08%
CC(=O)c1cccc(NC(=O)CC2CCCC2)c1 -1.9%
Cc1nc2ccc(S(=O)(=O)N3CCCCC3)cc2s1 -1.08%
CC(=O)NCCN1C(=O)C2C3c4ccccc4C(c4ccccc43)C2C1=O (configuration not stated) 4.66%
CCOC(=O)c1sc2nc(C)nc(NC3CCC(O)CC3)c2c1C (configuration not stated) 0.285%
CCCCC(=O)OCc1cn(-c2ccc(Cl)cc2)nn1 -2.69%
Cc1cccc(NC(=O)C2CCN(C(=O)NCc3ccccc3)CC2)c1C 2.02%
CN1C(=O)C(CCC(=O)O)NC1=S (configuration not stated) -0.941%
Cc1cccc(NC(=O)CSCC(=O)NCc2cccc(C(F)(F)F)c2)c1 -1.1%
O=C(O)c1cc(-c2ccco2)nn1-c1ccc(Cl)cc1 -13.9%
O=C(NCCCO)c1ccc2nc(-c3ccco3)c(-c3ccco3)nc2c1 -10.6%
O=C1CCN(Cc2ccccc2)N1 7.16%
COc1ccc2c(c1)Cc1sc(NC(=O)c3cccs3)nc1-2 -6.4%
COc1ccc(C(=O)OCC(=O)Nc2c(C)n(C)n(-c3ccccc3)c2=O)cc1 5.18%
O=Nc1ccc(O)c2ncccc12 1.26%
Cc1ccc(C#N)c(SCc2ccccc2F)n1 -0.897%
O=c1[nH]c(NCCO)c(N=Cc2ccccc2)c(=O)[nH]1 0.744%
COc1ccc(C2CCc3cc4c(cc3C2=NOC(C)=O)OCO4)cc1OC (configuration not stated) -3.53%
